Compound activity as filed in PubChem BioAssay.
NR1D1 modulator = Rev-erb alpha (human) modulation; P20393; Rev-erbα–FITC-DNA binding, fluorescence polarization, 90 min; activity, % at 10 µM; 0.79% of 370,000 active; AID 1259318;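 active means activity above about 14%, limit read from the data; passing the limit was not always enough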;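 further: 0% = DMSO wells with 35 nM protein and 100% = DMSO wells with 750 nM protein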
EP2 antag = EP2 receptor (human) inhibition; C6 glioma cells expressing human EP2, cAMP TR-FRET; cells stimulated with saturating PGE2; inhibition, % at 25 µM; 0.52% of 260,000 active;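 active means percent inhibition above 40 after rounding to a whole number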;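 further: rat C6 glioma host cells with rolipram phosphodiesterase inhibitor present; the protocol text gives 20 µM as final concentration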
Target sequence (P43116 whole entry, looked up): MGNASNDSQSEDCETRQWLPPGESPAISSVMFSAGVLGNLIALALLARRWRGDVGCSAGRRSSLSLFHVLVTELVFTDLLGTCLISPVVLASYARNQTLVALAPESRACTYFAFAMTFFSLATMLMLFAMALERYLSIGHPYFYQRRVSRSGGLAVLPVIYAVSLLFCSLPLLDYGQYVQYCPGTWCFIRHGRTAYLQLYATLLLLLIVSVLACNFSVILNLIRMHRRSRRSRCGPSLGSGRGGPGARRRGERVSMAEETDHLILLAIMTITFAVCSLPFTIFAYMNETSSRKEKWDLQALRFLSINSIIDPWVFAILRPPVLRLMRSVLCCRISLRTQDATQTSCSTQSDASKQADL
EP2 mod = EP2 receptor (human) modulation; P43116; EP2-expressing cells, cAMP HTRF FRET, PGE2 co-stimulation; induction, % at 25 µM; 0.83% of 260,000 active;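 active means compounds whose cAMP rise, as percent of the full-agonist control response, exceeds 60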;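 further: rat C6 glioma line stably carrying human EP2 under a CMV promoter; the protocol text gives 20 µM as final concentration; 100% = response of wells given 1 µM PGE2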
SKN-1 inh = C. elegans SKN-1 inhibition; C. elegans VP596 Pgst-4::GFP/RFP ratio, acrylamide-induced, 24 h; inhibition, % at 21.8 µM; 0.49% of 360,000 active;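 active means interference check ratio from 0.5 to 1.5 plus GFP to RFP signal ratio inhibition reaching or exceeding a fixed threshold, cut at about 30% in these data, passing the limit was not always enough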
RAM network inh = yeast RAM network inhibition; S. cerevisiae dse1pr::URA3 reporter, 5-FOA growth OD615, 2 d; analog-sensitive cbk1-as2 kinase mutant strain; inhibition, % at 50 µM; 1.8% of 190,000 active; AID 868;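 active means inhibition above a set limit, 3 SD over mean compound inhibition, cut at about 8.4% in these data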;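 further: 0% = DMSO-only wells with no growth and 100% = 10 µM 1-NA-PP1 full growth; inhibition rescues growth on 5-FOA so higher OD means more RAM inhibition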
PG9 binder = small molecules binding HIV-1 gp120 antibody PG9; 0.43% of 360,000 active; TR-FRET gp120-PG9 antibody binding; AID 624416; inhibition, % at 6.7 µM; in the data active means inhibition above about 8.5%
* hit, by the source's call. Shown are actives, neighbours in structure and some others; about 2.9% of the full set was active somewhere.

Results for Cc1[nH]c2ccc(-c3n[nH]c(=S)n3-c3ccc(Br)cc3)cc2c1C ?
NR1D1 modulator: 5; EP2 antag: 9; EP2 mod: 37; SKN-1 inh: -6; RAM network inh: 10*; PG9 binder: 1

How did C=CCn1c2cc(C)sc2c2cnn(Cc3ccccc3F)c(=O)c21 do in these assays?
EP2 mod: 63*

What do the screens show for `CC1(C)CC(=O)C2=C(C1)OC(N)=C(C#N)C2c1ccc(-c2ccc(F)cc2)o1` (configuration not stated)?
EP2 antag: 23; EP2 mod: -97

How did CCCn1c(N)c(C(c2ccc(OC)cc2)N2CCN(c3ccccc3)CC2)c(=O)[nH]c1=O (configuration not stated) do in these assays?
NR1D1 modulator: -1; EP2 antag: 11; EP2 mod: 2; SKN-1 inh: 38*; RAM network inh: 0; PG9 binder: -1

How did Cc1cc2c(c(=O)o1)C(c1cccc(C(F)(F)F)c1)C(C(=O)OC(C)C)=C(N)O2 (configuration not stated) do in these assays?
EP2 antag: 17; EP2 mod: 35

How did CC(=O)O[C@H]1CC[C@@]2(C)C(=CC[C@H]3[C@H]2CC[C@]2(C)[C@@H]4[C@@H](C)[C@]5(CC[C@H](C)CN5)O[C@@H]4C[C@@H]32)C1 do in these assays?
EP2 antag: 45*; EP2 mod: 11

What do the screens show for `C=CCN1CCN(C(CCC)c2nnnn2C2CCCC2)CC1` (configuration not stated)?
EP2 antag: 4; EP2 mod: -2

What do the screens show for `CCn1c(CN2CCC3(CC2)Nc2ccccc2-n2cccc23)nc2ccccc21`?
EP2 antag: 10; EP2 mod: -33

What do the screens show for `COc1ccc(-n2c(SCC(=O)Nc3ccc(Oc4ccccc4)cc3)nnc2-c2ccccc2)cc1`?
NR1D1 modulator: 1

What do the screens show for `COCCCNC(=O)COc1ccc2oc3c(c2c1)CCCC3`?
NR1D1 modulator: 0; SKN-1 inh: 36*; PG9 binder: 0

What do the screens show for `O=C1C(=O)c2c(C(=O)c3ccccc3)coc2-c2ccccc21`?
NR1D1 modulator: 6; EP2 antag: 45*; EP2 mod: -33; SKN-1 inh: -6; RAM network inh: -1; PG9 binder: -7

How did Cc1nnc(SCC(N)=O)n1-c1ccccc1 do in these assays?
EP2 antag: 11; EP2 mod: 6

What do the screens show for `Cc1sc(-n2c(C)ccc2C)c(C#N)c1C`?
NR1D1 modulator: 0; EP2 antag: 4; EP2 mod: 56; SKN-1 inh: -5; RAM network inh: 3; PG9 binder: -3

How did C[C@@H](C(=O)NCc1ccccc1)[C@H]1C[C@]1(C)[C@H](NC(=O)OCc1ccccc1)c1ccccc1 do in these assays?
NR1D1 modulator: -8; EP2 antag: 7; EP2 mod: -4; SKN-1 inh: -5; RAM network inh: 9.5*; PG9 binder: -2

What do the screens show for `Cc1nn(CC(=O)NC(c2ccccc2)c2ccccc2)c(=O)c2cc3sccc3n12`?
EP2 mod: -34

What do the screens show for `COCCn1c(SCC#N)nnc1-c1ccc(OC)cc1`?
NR1D1 modulator: 2; EP2 antag: 123*; EP2 mod: 24; SKN-1 inh: -10; RAM network inh: -1; PG9 binder: -1

How did CSc1cccc(NC(=O)/C=C/c2cccc(Cl)c2)c1 do in these assays?
NR1D1 modulator: -2; EP2 antag: 10; EP2 mod: -61; SKN-1 inh: 14; RAM network inh: 9.1*; PG9 binder: -2

Results for COC(=O)c1c(C)[nH]c(C(=O)CSc2nnnn2-c2ccccc2)c1C ?
NR1D1 modulator: 2; EP2 mod: -1; SKN-1 inh: 3; RAM network inh: 2; PG9 binder: 0

Results for CCCCN(CC)S(=O)(=O)c1ccc(C(=O)N=c2sc3cc(NC(C)=O)ccc3n2C)cc1 ?
NR1D1 modulator: 8; EP2 antag: 9; EP2 mod: -2; SKN-1 inh: -7; RAM network inh: 4; PG9 binder: 0

What do the screens show for `Nc1cc(C2CCNCC2)nc2cc(-c3cccc(F)c3)nn12`?
EP2 mod: -68

What do the screens show for `CC(=O)Nc1nnc(SCC(=O)NC2CC2)s1`?
NR1D1 modulator: -2; SKN-1 inh: 19; PG9 binder: -1

Results for Oc1ccccc1-c1nc(NCc2cccnc2)c2ccccc2n1 ?
NR1D1 modulator: 4; EP2 antag: 2; EP2 mod: -31; SKN-1 inh: 13; PG9 binder: 1

Results for COCCOC(=O)c1c(C)oc2ccc(OC(=O)c3ccc4c(c3)OCO4)cc12 ?
NR1D1 modulator: -1; EP2 antag: 11; EP2 mod: 7; SKN-1 inh: 15; RAM network inh: 10*; PG9 binder: 1

Results for CCOC(=O)c1c(C)[nH]c(C(=O)Cn2nnc(-c3ccccc3)n2)c1C ?
NR1D1 modulator: 9; EP2 antag: 12; EP2 mod: -4; SKN-1 inh: 23; RAM network inh: 8.9*; PG9 binder: 4

Results for CCCn1c(SCC(=O)Nc2c(C)cc(C)cc2C)nnc1-c1ccccn1 ?
EP2 antag: 8; EP2 mod: 2

How did O=C(/C=C\c1ccco1)Nc1nc(-c2ccc3ccccc3c2)cs1 do in these assays?
NR1D1 modulator: -6; EP2 antag: 12; EP2 mod: -10; SKN-1 inh: 39*; RAM network inh: 1; PG9 binder: -3

What do the screens show for `Oc1cccc(-c2nc3c4c(ncn3n2)-c2ccccc2CC42CCCC2)c1`?
NR1D1 modulator: -2; EP2 antag: 6; EP2 mod: 49; SKN-1 inh: 6; RAM network inh: 7; PG9 binder: 0

Results for COc1ccc(Cc2[nH]n3c(=O)c(Cl)c(C)nc3c2-c2ccccc2)cc1 ?
NR1D1 modulator: -4; EP2 antag: 18; EP2 mod: 15; SKN-1 inh: 9; RAM network inh: 11*; PG9 binder: -1

Results for C=CCn1c(SCC(=O)Nc2sc(C)c(C)c2C(=O)OCC)nnc1-c1sc(N)nc1C ?
NR1D1 modulator: -1; EP2 antag: 8; EP2 mod: 14; SKN-1 inh: 1; RAM network inh: 11*; PG9 binder: -2

Results for COc1cc2cc(CN(Cc3cccs3)C(=S)Nc3ccc(C)cc3)c(=O)[nH]c2cc1OC ?
NR1D1 modulator: 0; EP2 antag: 10; EP2 mod: -8; SKN-1 inh: 16; RAM network inh: 7; PG9 binder: -1

Results for CCn1cc(C(=O)N2CCN(Cc3cccc(OC)c3)C[C@@H]2C)c(C)n1 ?
EP2 mod: -52

Results for Cc1ccc(CSCC(=O)N2CCOCC2)cc1 ?
NR1D1 modulator: 1; EP2 antag: 11; EP2 mod: 20; SKN-1 inh: 44*; RAM network inh: 0; PG9 binder: 1
